Out of some 220,000 compounds screened, about 2,000 (0.91%) were called active. Roughly 2% stayed inconclusive and do not appear here. A selection follows. Results with a measured potency or affinity are listed apart. Unmarked numbers belong to inactive results. Rule as the data show it: inconclusive = inhibition above about 80% without an active follow-up result; inactive = below that; test concentration not stated here.
assay: M. tuberculosis H37Rv growth inhibitors, H37Rv strain (AID 1626); conditions: active compounds read high, concentration not given here;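 also: bacteria incubated seven days before Alamar blue readout; 0% = bacteria only wells and 100% = bacteria with antibiotic wells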

Structure (SMILES) | inhibition [%]
CCC(C)(C)n1nnnc1C(c1ccncc1)N1CCN(c2cccc(OC)c2)CC1 (configuration not stated) | -11.7
Cc1nc(SCC(=O)NCc2ccco2)c2c3c(sc2n1)CCCC3 | -8.98
Cc1cc(NC(=O)CSc2nc(C(C)C)nc3c2c(=O)n(C)c(=O)n3C)no1 | -4.22
Cc1cc(NC(=O)CSc2nc(C(C)C)nc3sc(C)c(C)c23)no1 | -4.44
Cc1cc(NC(=O)CSc2nc(C3CC3)nc3sc4c(c23)CCC(C)C4)no1 (configuration not stated) | -2.86
COc1ccccc1/C=C/C(=O)NCC(=O)N/N=C/c1ccccc1[N+](=O)[O-] | -1.7
CN(C)S(=O)(=O)c1ccc(C(=O)OCC(=O)Nc2sc3c(c2C#N)CCCCC3)cc1 | -0.67
CC(C)(C)c1ccc(-c2noc(-c3ccc4c(c3)CCO4)n2)cc1 | 10.1
Nc1c(N(CCO)C(=O)COc2ccc(Cl)cc2)c(=O)[nH]c(=O)n1Cc1ccccc1 | -6.77
Cc1ccc(Nc2nc(N)c([N+](=O)[O-])c(N3CCC(C)CC3)n2)cc1C | 10.8
O=c1cc(NCc2ccccc2)nc2ccccn12 | 4.08
O=C(CSc1ccccc1)Nc1ccncc1 | 0.82
O=C(CSc1ccccn1)Nc1ccc2c(c1)C(=O)c1ccccc1C2=O | 2.78
CC(=O)Nc1ccc(NC(=O)CSc2ccccn2)cc1 | 7.17
COc1ccc(NC(=O)CSc2ccccn2)cc1 | 7.31
COc1cccc(NC(=O)CSc2ccccn2)c1 | -1.36
COc1ccc(NC(=O)CSc2ccccn2)cc1OC | -4.19
O=C(CSc1ccccn1)Nc1ccc(NC(=O)CSc2ccccn2)cc1 | -2.88
Cn1ccnc1SCC(=O)Nc1ccc2ccccc2c1 | 11.1
O=C(NCc1ccccn1)/C(=N/O)c1ccccc1 | 1.57
COc1ccc(N2C(=O)NC(NC(=O)c3cccnc3)(C(F)(F)F)C2=O)cc1 (configuration not stated) | -4.91

Structure (SMILES) | inhibition [%]
Cc1nccc(-c2cc(-c3ccc(Cl)cc3Cl)no2)n1 | 0.59
Cc1onc(-c2ccccc2)c1C(=O)NNC(=S)NC(=O)/C=C/c1cccs1 | 5.26
O=C(N/N=C/c1cc([N+](=O)[O-])ccc1O)C1CC1 | 9.15
Cc1nn(-c2ccc(F)cc2)c2sc(C(=O)OC3CCOC3=O)cc12 (configuration not stated) | -1.05
Cc1ccc(S(=O)(=O)Nc2ccc3c(c2)nc(C)n3C)cc1 | 2.7
COc1ccc(/C=C2\Cc3ccccc3C2=O)cc1OC | 4.06
COc1ccc(/C=C2/CCc3ccccc3C2=O)cc1OC | 5.56
O=C1/C(=C/c2cccs2)COc2ccccc21 | 4.75
COc1cc(/C=C2/CC/C(=C/c3ccc(O)c(OC)c3)C2=O)ccc1O | -0.8
CNc1ccc(/C=C2\COc3ccccc3C2=O)cc1[N+](=O)[O-] | 10.8
COc1cc(/C=C2\COC/C(=C\c3cc(OC)c(OC)c(OC)c3)C2=O)cc(OC)c1OC | 21.1
CCC(C)NC(=O)CSc1nc2ccccc2c(=O)n1CCCC(=O)NCC1CCCO1 (configuration not stated) | -0.9
Cc1nn(Cc2ccccc2)c(Cl)c1C(=O)OCC#N | 2.96
Cc1cccc(NC(=O)CSc2ccc(C(N)=O)cc2[N+](=O)[O-])c1C | -7.31
O=C(O)CCC(=O)Nc1ccccc1C(=O)NCc1ccco1 | -1.28
Cc1ccc(NC(=S)N/N=C2/CCCCc3ccccc32)cc1 | -0.29
COc1ccc2nc(NC(=O)CSc3nnc(-c4ccoc4C)n3C)sc2c1 | 0.74
COCCOC(=O)c1c(NC(=O)CN2CCc3ccccc32)sc(C(N)=O)c1C | 6.77
CCn1cc(C(=O)O)c(=O)c2cnc(N3CCN(C(=S)Nc4ccccc4C(F)(F)F)CC3)nc21 | -8
O=C(O)C(Cc1c[nH]c2ccccc12)N1Cc2ccccc2C1=O (configuration not stated) | -8.14
CC(C)CNC(=O)NC1C(NC(=O)NCC(C)C)N(C)C(=O)N1C (configuration not stated) | -2.11

Structure (SMILES) | inhibition [%]
O=C(Nc1ccc(N2CCOCC2)cc1)c1cc2c(s1)CCCC2 | -7.27
COc1ccc2nc(/N=C\N(C)C)sc2c1 | 5.98
COc1ccc2nc(N=Nc3c(O)ccc4ccccc34)sc2c1 | 13.7
CC(C)(C)C(=O)NNC(=O)c1cc2sccc2s1 | 13.2
CCCS/C(N)=N/N=C/c1ccccc1O | 4.15
CC(=O)c1ccccc1OCC(O)CN1CCN(CCN2C(=O)c3cccc4cccc(c34)C2=O)CC1 (configuration not stated) | 39.8
CCOc1ccccc1C(=O)N1CCN(C(c2ccccc2)c2ccccc2)CC1 | 0.97
CC1=CC(=O)N(c2ccc(C)cc2)C1c1ccc(Cl)cc1 (configuration not stated) | 11.2
Cc1ccc2c(c1)c1c(n2CC(O)CNC(C)(C)C)CCCC1 (configuration not stated) | 3.21
Cc1ccc2c(c1)c1c(n2CC(O)CNC2CCCC2)CCCC1 (configuration not stated) | 27.5
COc1ccc(OC)c(NC(=O)CCc2c[nH]c3ccccc23)c1 | 11.6
COc1ccc(Oc2ccc(NC(=O)c3ccccc3C)cc2)cc1 | 9.33
COc1ccc(-c2nnc(NC(=O)C(C)C)o2)cc1 | 28.3
COc1ccc(-c2nnc(NC(=O)C3CC3)o2)cc1 | 14.1
COc1ccc(NC(=O)c2cc(Cl)ccc2Cl)c([N+](=O)[O-])c1 | 0.17
Cc1ccccc1C(=O)Nc1nnc(-c2ccncc2)o1 | 1.04
Cc1ccc(NC(=O)Nc2nnc(-c3ccccc3)o2)cc1 | 3.09
Cc1ccccc1C(=O)Nc1nnc(-c2cccnc2)o1 | 20.8
CCSc1nnc(-c2ccc(OC)cc2)o1 | 10.5
O=C(N/N=C/c1ccc2c(c1)OCO2)c1cc(-c2ccccc2Cl)nc2ccccc12 | 4.7

From PubChem BioAssay AID1626 (SRMLSC, 2009)
